Laboratory results reported in PubChem BioAssay (NCI).
Several values for one entry are separate records, joined by “and”; a condition that tells them apart may be missing. Identical values can stand only once. About 83,000 compounds went through this panel and 20% of them were active in at least one assay; those are over-represented in the sample as a whole.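 The endpoint reported here, percent growth, reads 100 for growth as untreated, 0 for no net growth and -100 for all cells dead.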 A number with no mark means an inactive call. Activity calls are given as the source filed them. How the source made its calls: active means growth percent below 10; inactive means the rest.

Each compound was assayed on MDA-MB-468 breast (assay: NCI-60 one-dose screen, 48 h (100 = growth as untreated, 0 = no growth, -100 = all killed)). Details: 10 µM unless noted.
Compound `FC(F)(F)c1cc(CNc2ncc(Br)c(Cl)n2)cc(C(F)(F)F)c1` has a growth of 93.2%. `C#CCNC(=O)[C@]1(C)CC[C@]2(C)CC[C@@H]3C(=CC[C@H]4[C@@]3(C)CC[C@H]3C(C)(C)C(=O)CC[C@]43C)[C@@H]2C1` was tested, and the growth was 104%. Compound `CC12CC(C#N)CCC1O2` (configuration not stated) has a growth of 111%. With `COc1ccc(-c2cnc(SCC(=O)Nc3ccc(-c4nc5ccccc5s4)cc3)n2-c2ccc(OC)cc2)cc1` the growth was -12.7% (active). Work on `O=C1CC2c3cc(-c4cc5ccccc5o4)ccc3CCN2C(=O)N1c1ccccc1` (configuration not stated) yielded a growth of 88.4%. In the case of `c1ccc2c(-c3c4ccsc4cc4[nH]c5ccccc5c34)c[nH]c2c1`, the growth is reported as 15.7%. `COc1cccc(-c2nn(-c3ccccc3)cc2-c2ccnc(NCCNC(=O)c3ccccc3)c2)c1` gave a growth of 47.7%. For `COc1ccc2oc3c4[nH]c5ccccc5c4c4c(c3c2c1)C(=O)N(O)C4=O`, the growth was 104%. Compound `COc1ccc(-c2noc(C(=O)O)c2-c2cc(OC)c(OC)c(OC)c2)cc1` has a growth of 24.7%. In the case of `CCOc1ccc(C(C[N+](=O)[O-])Sc2ccccc2N)cc1` (configuration not stated), the growth is reported as -58.4% (active). Compound `O=C1/C(=C/c2ccc(F)cc2)COc2ccc(O)cc21` has a growth of 86.4%. `CCN(CC)CCC(CNc1ccnc2cc(Cl)ccc12)c1ccc(O)cc1` (configuration not stated) gave a growth of 81.1%. Work on `CCc1ccc(-c2nnc(COc3ccc(-c4nc5ccc(C)cc5[nH]4)cc3OC)o2)cc1` yielded a growth of 63.1%. Compound `COc1ccc(Nc2cc(C)nc(NCc3ccccc3)n2)cc1` has a growth of 49.9%. `COc1ccc(C(=O)C(CN(C)C)c2ccc(OC)cc2)cc1` (configuration not stated) gave a growth of 14.2%. Work on `O=C(Cc1ccccc1)c1ccc(Cl)cc1` yielded a growth of 124%. `COc1cccc(C(=O)NCCCNc2cc(-c3cn(-c4ccccc4)nc3-c3cccc(OC)c3)ccn2)c1` gave a growth of 29.1%. In the case of `C=C(C)[C@@H]1CC[C@]2(C(=O)NCCCO)CC[C@]3(C)[C@H](CC[C@@H]4[C@@]5(C)CCCNC(C)(C)[C@@H]5CC[C@]43C)[C@@H]12`, the growth is reported as 72.3%. Work on `COc1ccc(Nc2cnc3cc(NS(=O)(=O)c4ccc(C)cc4)ccc3n2)cc1` yielded a growth of 46.1%. `O=C(O)c1cn(C2CC2)c2cc(N3CCN(C(=O)N/N=C/c4ccccc4)CC3)c(F)cc2c1=O` showed a growth of 83.7%. `CC(C)[C@]12O[C@H]1[C@@H]1O[C@]13[C@]1(O[C@H]1C[C@H]1C4=C(CC[C@@]13C)C(=O)OC4)[C@@H]2OC(=O)CN(C)C` was tested, and the growth was -55.2% (active). With `Cc1cc2nc(CC(=O)c3ccncc3)c(=O)[nH]c2cc1C` the growth was 102%. `O=S(=O)(NCCCNc1nccc(-c2cn(-c3ccccc3)nc2-c2ccc(Cl)c(O)c2)n1)c1ccccc1` was tested, and the growth was 59.7%. With `Cc1cc(C)cc(OCC(=O)O)c1` the growth was 131%. Compound `O=C1CC2C=CCN2C=C1NC(=O)c1ccccc1` (configuration not stated) has a growth of 98.9%. For `CC(C)C/C(=N\NC(=O)c1ccncc1)c1cc(Cl)ccc1O`, the growth was -1.67% (active). With `Cc1ccc(-c2csc(NC(=O)N3CCN(c4cc5c(cc4F)c(=O)c(C(=O)O)cn5C4CC4)CC3)n2)cc1` the growth was -5.11% (active). Work on `CCOc1ccc(Nc2nc(-c3ccc4c(c3)NC(=O)CO4)cs2)cc1` yielded a growth of 17.8%. `Cc1nn(-c2nc3ccccc3[nH]2)c2c1C(c1ccc(OCc3ccc(F)cc3)cc1)CC(=O)N2` (configuration not stated) was tested, and the growth was 65.3%. With `O=C(O[C@@H]1Cc2c(O)cc(O)cc2O[C@@H]1c1cc(O)c(O)c(O)c1)c1cc(O)c2c(c1)OCO2` the growth was 109%. Work on `COc1cc(/C=N/Nc2ccc(Br)cc2)cc(OC)c1OC` yielded a growth of 49.5%. In the case of `COC(=O)C(CSC(c1ccccc1)(c1ccccc1)c1ccccc1)NC(=O)C(CC(N)=O)NC(=O)OCc1ccccc1` (configuration not stated), the growth is reported as -17.7% (active). Compound `COc1ccc(OC)c(C(=O)c2oc3ccc(Br)cc3c2N)c1` has a growth of 23.6%. With `C=C(C)[C@@H]1CC[C@]2(C(=O)NCCNCCNCCN)CC[C@]3(C)[C@H](CC[C@@H]4[C@@]5(C)CCC(=O)C(C)(C)[C@@H]5CC[C@]43C)[C@@H]12` the growth was -49.1% [100 µM] (active). `CN1CNC(=O)NC1` was tested, and the growth was 102% and 96.9%. In the case of `COc1cc(C2CC(c3ccc(Cl)cc3)=NN2c2ccc(Cl)cc2)cc(OC)c1OC` (configuration not stated), the growth is reported as 100%. `Cc1c2cccnc2c(C)c2c1c1cc(CO)ccc1n2C` was tested, and the growth was -48.7% (active).
